LASV entry inh: inhibitors of Lassa virus binding or cell entry; Lassa virus pseudotype entry inhibition, cell reporter; Potency, µM (highest dose often 37.9 µM), inactives show at the top dose activity change, negative = inhibition, most hits filed as inhibitors; hit rate 1.2% among 300,000; calls by dose curve; tested in HEK293 cells; further: nearly all actives have a fitted effect of over 50% in size
FMDV inh: foot and mouth disease virus antiviral activity; FMDV antiviral cell-based qHTS; Potency, µM (top dose mostly 57.9 µM), inactives show at the highest dose activity change, negative = inhibition, most hits filed as inhibitors; hit rate 1.2% among 410,000; AID 1159524; calls by dose curve; tested in HEK293T cells; further: read-out not given here; nearly all actives have a fitted effect of over 45% in size
Vaccinia Venus: inhibitors of vaccinia virus (Venus reporter); Vaccinia virus Venus reporter expression, fluorescence; Potency, µM (series often up to 36.5 µM), inactives show at the top dose activity change, negative = inhibition, hits mostly inhibitors; hit rate 0.46% among 330,000; AID 720580; calls by dose curve; tested in A549 cells; further: nearly all actives have a fitted effect of over 30% in size
Vaccinia mCherry: vaccinia inhibition (mCherry reporter) | Vaccinia virus mCherry reporter infection, fluorescence | Potency, µM (titrated, usually from 36.5 µM), inactives show at the top dose activity change, negative = inhibition, usual class: inhibitors | hit rate 0.63% among 310,000 | AID 720579; calls by dose curve; tested in A549 cells; further: nearly all actives have a fitted effect of over 35% in size
Sm TGR inh: S. mansoni TGR enzyme inhibition; purified TGR, DTNB reduction, TNB absorbance 405 nm; Potency, µM (series often up to 114 µM), for the others: top-dose activity change, negative = inhibition, most hits filed as inhibitors; hit rate 3% among 360,000; AID 485364; active means well fitted inhibition curve with a large enough effect; inconclusive means small, poorly fitted or top-dose-only effect; inactive means no such curve, though single readings can be large or run the other way; further: nearly all actives have a fitted effect of over 60% in size
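TGR 20 nM + NADPH 100 uM (dispensed conc.), cpd preinc 15 min RT; start with NADPH (500 uM addition) then DTNB (15 mM addition). Kinetic TNB absorbance, 405 nm filter. Four-parameter Hill fit across titration.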
MARV entry inh: Marburg virus entry inhibition; Marburg virus pseudotyped entry inhibition, cell reporter; Potency, µM (doses to about 37.8 µM), for inactives: top-dose activity change, negative = inhibition, usual class: inhibitors; hit rate 1.8% among 300,000; AID 540276; calls by dose curve; tested in HEK293 cells
* = called active by the depositor; i = inactive; u = inconclusive; x = not tested or not shown; ! = not active in a repeat; [ ] = remark or other dose. Only some compounds are listed: those with a hit (about 5.4% of all), similar ones and a draw of the others. On the % scale 0 is the no-effect control and ±100 the full control effect; potency means the concentration at half of the fitted maximal effect.

SMILES	LASV entry inh	FMDV inh	Vaccinia Venus	Vaccinia mCherry	Sm TGR inh	MARV entry inh
CCOC(=O)c1ccc(-n2c(CN3CCC(C(N)=O)CC3)nc3ccc([N+](=O)[O-])cc3c2=O)cc1	x	0.3%	x	x	11.2µM*	x
COc1ccc(Cl)cc1C(=O)Nc1ccc2nc3n(c(=O)c2c1)CCCC3	-4.0%	11.0%	-18.2%	-21.7%	0.6%	u
CC(C)C(=O)NC(Nc1cccc([N+](=O)[O-])c1)C(Cl)(Cl)Cl (stereo not drawn)	x	-11.7%	-25.2%	-7.2%	x	x
Cc1cc(C)c(NC(=O)COCc2cc(-c3cccs3)on2)c(C)c1	26.3%[46.1 µM]	0.0%	-14.3%	i	-5.5%	x
COc1ccc(-n2ncc3c(N4CCN(c5cc(C)ccc5C)CC4)ncnc32)cc1	x	u	-23.6%	-1.6%	2.4%	1.9%
C#CC(C)(O)C1CC(CC(=O)O)C1(C)C (stereo not drawn)	-7.9%[46.1 µM]	45.2%	-3.8%	-12.2%	x	0.8%[46.1 µM]
O=C1c2ccccc2C(=O)c2[nH]c(=O)[nH]c21	10µM*	-4.6%	2.82µM*	1.26µM*	-31.7%	u
Cc1ccc(S(=O)(=O)N2CCCC2)cc1[N+](=O)[O-]	3.2%	-11.3%	-12.1%	-1.5%	4.8%	-1.4%
COc1ccc2[nH]cc(CCN3C(=O)CCC3=O)c2c1	-7.7%	-8.2%	-12.9%	x	0.0%	8.3%
COC(=O)Nc1ccc(S(=O)(=O)N2CCCc3ccccc32)cc1	-42.9%	-8.1%	x	x	0.6%	u
COc1ccc(CCc2nnc(CCC(=O)N(C)Cc3ccnc4ccccc34)o2)cc1	12.6µM*	u	-8.7%	-3.6%	-5.6%	u
Cc1ccnc(NC(=O)c2cccc(OC(F)F)c2)n1	4.5%[46.1 µM]	34.9%	10.5%	-5.4%	7.3%	u
O=C(c1ccc(CS(=O)(=O)c2ccc(Br)cc2)o1)N1CCC2(CC1)OCCO2	0.4%	9.0%	x	x	35.5µM*	-1.0%
CCc1nc2ccccc2c(C(=O)OCc2nc3ccccc3c(=O)[nH]2)c1C	u	-21.2%	-26.8%	i	x	3.55µM*
CC(C)Cn1c(N)c(C(=O)COC(=O)c2cc(-c3ccccc3)nc3ccccc23)c(=O)n(C)c1=O	0.5%	u	-22.1%	i	-0.4%	-14.1%
CSCCC(NS(=O)(=O)c1ccc(C)cc1)C(=O)N1CCN(C(c2ccccc2)c2ccccc2)CC1 (stereo not drawn)	3.55µM*	4.2%	-28.4%	u	-19.0%	u
O=C(COc1ccc([N+](=O)[O-])cc1)Nc1nc(-c2ccccn2)cs1	u	-10.9%	u	5.62µM*	-9.5%	u
O=C(CSc1n[nH]c(-c2ccccn2)n1)Nc1ccccc1	u	-11.8%	-23.7%	7.94µM*	u	u
C=CCOC(=O)N[C@H](C(C(=O)OC)=C(C)NCc1ccccc1)c1cccc(OC)c1	x	x	x	x	x	-13.4%[14.2 µM]
Cc1ccc(S(=O)(=O)CC(c2ccccc2)N2CCCCC2)cc1 (stereo not drawn)	-9.9%[46.1 µM]	6.2%	-12.9%	-11.9%	-0.5%	1.9%[46.1 µM]
CCOC(=O)c1c(S(=O)(=O)N2CCC(C(=O)N3CCN(c4cccc(C)c4C)CC3)CC2)c(C)n(C)c1C	-25.8%[46.1 µM]	-18.3%	u	u	-5.4%	x
Cc1ccc(N2CC(C(=O)Nc3ccc(Br)cc3)CC2=O)cc1 (stereo not drawn)	-9.0%[46.1 µM]	3.3%	-9.6%	-14.0%	5.9%	x
O=[N+]([O-])c1cccc(N/N=C/c2cccc(O)c2O)c1	-15.2%	25.8%	u	u	-30.3%	u
CCC(=O)Nc1sc2c(c1C(N)=O)CCN(C(C)=O)C2	x	-21.3%	-7.9%	-23.1%	0.9%	x
Cc1cccc(NC(=O)CSc2nc3ccccc3c(=O)n2C)c1	u	u	-11.3%	i	1.8%	7.08µM*
SMILES	LASV entry inh	FMDV inh	Vaccinia Venus	Vaccinia mCherry	Sm TGR inh	MARV entry inh
Cc1c(C(=O)NCc2ccc(F)cc2)sc2ncnc(NCC3CCCO3)c12 (stereo not drawn)	x	-13.3%	-5.7%	-18.6%	x	x
Cc1ccc2c(C(=O)CN3CCCC(C)C3)c(C)[nH]c2c1 (stereo not drawn)	19.7%[46.1 µM]	-5.9%	-6.2%	u	35.5µM*	u
C=CC1CN2CCC1CC2[C@@H](OC(=O)c1ccc(OC)cc1)c1ccnc2ccccc12 (stereo partly drawn)	u	u	-16.8%	-27.5%	0.4%	11.2µM*
COc1cc(C(C(=O)NCC2CCCO2)N(C(=O)Cn2nnc3ccccc32)c2ccc(C(C)=O)cc2)ccc1O (stereo not drawn)	2.0%[46.1 µM]	3.9%	1.1%	-0.5%	u	u
CCOC(=O)[C@]12Cc3cc(OC)ccc3[C@H]1N(Cc1ccccc1)C(=O)c1ccccc12	x	0.0%	u	u	x	x
C=CCOC(=O)/C(=C/c1ccco1)NC(=O)/C=C/c1ccccc1	3.3%	8.3%	-6.4%	-11.0%	39.8µM*	-8.8%
O=C1C2CC=C(Cl)CC2C(=O)N1CC1Cc2ccccc2CO1 (stereo not drawn)	x	-17.5%	x	x	44.7µM*	x
CCN(CC)S(=O)(=O)c1ccc(NN=C(C#N)C#N)cc1	u	10µM*	-23.4%	-19.3%	7.94µM*	u
Cc1ccccc1C(=O)Nc1nnc(S(=O)(=O)N(C)Cc2ccco2)s1	1.3%[46.1 µM]	23.8%	-5.7%	-10.4%	3.16µM*	20.2%[46.1 µM]
CCOc1ccccc1NC(=O)CSc1nc2ccccc2nc1Cc1ccc(C)cc1	5.0%[46.1 µM]	-3.3%	u	-5.5%	4.3%	x
CCOc1ccccc1NC(=O)Nc1cc(C(=O)NCc2ccc(C)cc2)ccc1N1CCCC1	-6.5%[46.1 µM]	-4.3%	-28.7%	-4.0%	4.4%	x
Cc1cccc(CCNC(=O)c2cnc3c(C)cccn3c2=O)c1	15.8%[46.1 µM]	9.5%	2.9%	-10.6%	9.2%	x
CCCCCCC(=O)N(O)C1CC(=O)N(c2ccc(Br)cc2)C1=O (stereo not drawn)	-2.3%	-27.0%	x	x	0.708µM*	-2.1%
CCCCc1c(-c2ccccc2)ncn1CCc1ccccc1OC	x	25.1µM*	u	u	x	x
CC[C@]12c3[nH]c4ccc(Cl)cc4c3CCN1C(=O)[C@@H](CC(=O)NCC13CC4CC(CC(C4)C1)C3)C[C@@H]2C(=O)N1CCN(C(=O)C2CC2)CC1	x	u	10µM*	-19.6%	x	x
O=C(N/N=C/c1ccoc1)c1ccc(Cl)cc1	x	0.0%	x	x	44.7µM*	x
CNC(=S)Nc1cccc(-c2cnc3ccccc3n2)c1	u	29.0%	u	u	11.2µM*	u
COC(=O)CCCNC(=O)CC1C(=O)NCCN1Cc1ccoc1 (stereo not drawn)	x	-3.7%	-9.5%	i	44.7µM*	x
O=C(c1coc(=O)c(Br)c1)N1CCCc2ccccc21	-14.4%	0.5%	-11.9%	-16.9%	22.4µM*	14.2%
COc1cc2[nH]c(=O)n(CCCC(=O)N3CCN(c4cccc(C(F)(F)F)c4)CC3)c(=O)c2cc1OC	-21.8%[46.1 µM]	u	-11.9%	-21.6%	6.7%	-16.4%[46.1 µM]
COC(=O)N[C@H](CC(C)=O)c1ccc2c(c1)OCO2	x	x	x	x	x	-17.1%[14.2 µM]

High-throughput results (PubChem)
